Results taken from PubChem BioAssay AID2717 (Broad Institute, 2010).
About 3,200 (1.1%) of roughly 300,000 compounds were called active. Rule as the data show it: active = inhibition above about 75%; inconclusive = no clear call, values can overlap the other calls; inactive = below that; tested in HMLE shEcad cells. The entries come from a sample that favours actives as a whole.

Test: cancer stem cell viability inhibitors, primary screen, luminescence (AID 2717)
Conditions: cancer stem cell-like cells viability, at 7.5 µM, active compounds read high

| Compound | inhibition |
| --- | --- |
| Cc1ccc2c(CN3CCN(S(=O)(=O)c4ccccc4C(F)(F)F)CC3)cc(=O)oc2c1 | 0.831% (inactive) |
| CC(C)(C)OC(=O)CNC(=O)c1[nH]cnc1C(=O)N[C@@H](CCCCN)C(=O)OC(C)(C)C | -4.68% (inactive) |
| COc1ccc(-c2cc(C(F)(F)F)nc(NCc3cccnc3)n2)cc1 | 32.4% (inactive) |
| Cc1cc(NC(=O)CN2C(=O)NC(CC(C)C)C2=O)no1 (configuration not stated) | -1.14% (inactive) |
| Clc1cccc(CN2COc3c(cc(Cl)c4cccnc34)C2)c1 | 118% (active) |
| COc1cc(NC(=O)COC(=O)c2ccc([N+](=O)[O-])s2)cc(OC)c1OC | -12.6% (inactive) |
| CC1(C)CC(=O)c2ccc(O)cc2O1 | 2.93% (inactive) |
| c1cncc(-c2nnc3n2C2(CCCCC2)Cc2ccccc2-3)c1 | 2.64% (inactive) |
| O=c1[nH]n(-c2ccc([N+](=O)[O-])cc2)c(=O)c2ccccc12 | -17.2% (inactive) |
| Nn1c(SCC(=O)Nc2ccc3c(c2)CCC3)nnc1C1CC1 | -6.39% (inactive) |
| N#Cc1c(-c2ccccc2)nc(SCc2cccc(C(F)(F)F)c2)[nH]c1=O | 105% (active) |
| O=C(CN1C(=O)c2ccccc2C1=O)NCc1ccc(C(=O)O)cc1 | 12.4% (inactive) |
| COc1ccc(C)cc1S(=O)(=O)N1CCN(S(=O)(=O)c2cc(C(=O)O)ccc2C)CC1 | -3.35% (inactive) |
| Cc1ccc(C(=O)Nc2nc3ccc(Cl)cc3s2)o1 | 18.8% (inactive) |
| COc1ccc(CCNc2nc(-c3cccc(NC(C)=O)c3)cs2)cc1OC | -2.96% (inactive) |
| COc1cc(NS(=O)(=O)c2ccc(N=Cc3c(C)[nH]n(-c4ccccc4)c3=O)cc2)nc(OC)n1 | -7.07% (inactive) |
| O=C(Cn1cnc2ccccc2c1=O)NNC(=O)c1ccccc1F | -14% (inactive) |
| COc1ccc(-c2c(C#Cc3ccccc3)c3ccccc3n2C)cc1 | 3.8% (inactive) |
| N#CCc1ccc(OC(=O)c2cccnc2)cc1 | 9.72% (inactive) |
| C=C(Br)Cn1c(CCCC)nc2ccccc21 | 77.7% (active) |
| Cc1c(Cl)c([N+](=O)[O-])nn1Cc1ccc(C(=O)N/N=C\c2cc(Cl)ccc2O)o1 | 106% (active) |
| Oc1ccccc1N1CCN(c2ncnc3sc(-c4ccccc4)cc23)CC1 | 80.7% (active) |
| COc1cccc(CC(=O)OCC(=O)NCc2ccc3c(c2)OCO3)c1 | -4.31% (inactive) |
| Cc1nn(-c2ccccc2)c(C)c1NC(=O)COc1ccc(Cl)cc1Cl | 22.1% (inactive) |
| COc1ccc(Br)cc1C(=O)NC(=S)Nc1cc(-c2nc3ccccc3[nH]2)ccc1C | 86.6% (active) |
| CCSc1ncc(Cl)c(C(=O)Nc2cc(C)ccc2C)n1 | -7.15% (inactive) |
